# Measurements: ChEMBL document CHEMBL3988442, “University of Dundee, Small-Polar-MMV Screening Library” (2021)
# The campaign covered roughly 69,000 compounds. About 1,000 (1.4%) showed an effect of 50% or more. Many of the other results were omitted from the sample, so strong results are more common in it than they were.
# System: Leishmania donovani
# Assay: Leishmania intramacrophage assay
# Format: functional, organism-based
# Parameters: scale not given: in the data most compounds retested in dose-response had high values
smiles,measurement,setting,value
Cn1cc(CN2C[C@@H]3COC[C@]3(COCC3CC3)C2)cn1.O=C(O)C(F)(F)F,Percent Effect,"30.3 µM, […]",35.55%
Cc1nc(COC[C@@]23CCC[C@@H]2CN(Cc2cnn(C)c2)C3)cs1,Percent Effect,"30.3 µM, […]",33.3%
Cn1cc(CN2C[C@H]3CCC[C@@]3(COCC3CC3)C2)cn1.O=C(O)C(F)(F)F,Percent Effect,"30.3 µM, […]",55.4%
CN(C)C(=O)CN1CCCC2(CCN(c3ccsc3)C2=O)C1.O=C(O)C(F)(F)F (stereo not drawn),Percent Effect,"30 µM, 30.03 µM",-2.413%
O=C(O)C(F)(F)F.O=C1N(c2ccsc2)CCC12CCCN(CC1CC1)C2 (stereo not drawn),Percent Effect,"30.3 µM, […]",57%
COCCN1CCCC2(CCN(c3ccsc3)C2=O)C1.O=C(O)C(F)(F)F (stereo not drawn),Percent Effect,"30.3 µM, […]",-19.62%
Cc1ccoc1C(=O)N1C[C@@H](OCC2CC2)[C@H]2OCCC[C@H]21,Percent Effect,"30.3 µM, […]",18.9%
Cc1nc(NC(=O)C(C)N(C)Cc2cccc(C#N)c2)sc1C (stereo not drawn),Percent Effect,"30.3 µM, […]",-18.76%
Cc1nc(NC(=O)C(C)N(C)Cc2ccc3c(c2)OCO3)sc1C (stereo not drawn),Percent Effect,"30.3 µM, […]",11.52%
COc1cccc(CN(C)C(C)C(=O)Nc2nc(C)c(C)s2)c1 (stereo not drawn),Percent Effect,"30.3 µM, […]",51.15%
CCN(CC)C1CCN(C(=O)NCc2cccc(-n3ccnc3)c2)C1 (stereo not drawn),Percent Effect,"30.3 µM, […]",23.85%
Cl.O=C(O)C1(Cc2ccc(-c3cccs3)cc2)CCNC1 (stereo not drawn),Percent Effect,"30.3 µM, […]",44.48%
Cl.O=C(O)C1(Cc2cccc(-c3cccs3)c2)CCCNC1 (stereo not drawn),Percent Effect,"30.3 µM, […]",29.13%
Cl.O=C(N1CCCC1)C1(Cc2ccc(-c3cccs3)cc2)CCNC1 (stereo not drawn),Percent Effect,"30.3 µM, […]",86.38%
O=C(NCc1cc[nH]n1)NCC(O)c1ccc(F)cc1F (stereo not drawn),Percent Effect,"30 µM, 30.03 µM",9.759%
O=C(c1cnccn1)N1CCCC(C2=Nc3ccccc3S(=O)(=O)N2)C1 (stereo not drawn),Percent Effect,"30.3 µM, […]",-20.53%
O=C1CCC(=O)N1c1nn(Cc2cccc(F)c2)cc1Cl,Percent Effect,"30.3 µM, […]",-1.051%
CC(C)CN1CC(C(=O)NCCNc2ncccn2)CC1=O (stereo not drawn),Percent Effect,"30.3 µM, […]",7.647%
COCC(=O)N1CCCn2c(CN3CCCCC3)nnc2C1.O=C(O)C(F)(F)F,Percent Effect,"30 µM, 30.03 µM",-9.377%
COCC(=O)N1CCCn2c(CN3CCCC3)nnc2C1,Percent Effect,"30.3 µM, […]",44.76%
COCC(=O)N1CCCn2c(CN3CCCC3=O)nnc2C1,Percent Effect,"30.3 µM, […]",51.47%
CCOc1ccc(C(=O)NS(=O)(=O)c2cncc(Br)c2)cc1OC,Percent Effect,"30 µM, 30.03 µM",20.52%
CCOCCN(CCOCC)c1nc(C)nc2sccc12,Percent Effect,"30.3 µM, […]",93.26%
CCCN(CCOC)c1nc(C)nc2sccc12,Percent Effect,"30.3 µM, […]",19.01%
COCCN(Cc1sccc1C)c1nc(C)nc2sccc12,Percent Effect,"30.3 µM, […]",13.95%
Cc1nnc(SCCNC(=O)Cn2cnc3ccccc3c2=O)s1,Percent Effect,"30.3 µM, […]",15.09%
COc1cc(N2CCC3(CCN(Cc4csc(C)n4)C3)CC2)ncn1.O=C(O)C(F)(F)F,Percent Effect,"30.3 µM, […]",30.69%
COc1cc(N2CCC3(CCN(Cc4csc(C)n4)C3=O)C2)ncn1.O=C(O)C(F)(F)F (stereo not drawn),Percent Effect,"30.3 µM, […]",55.45%
Cc1cnc(N2CCC3(CCN(Cc4csc(C)n4)C3=O)C2)nc1.O=C(O)C(F)(F)F (stereo not drawn),Percent Effect,"30.3 µM, […]",19.08%
COCCCn1c(CN2CCSCC2)cnc1S(=O)(=O)C1CCCC1,Percent Effect,"30.3 µM, […]",17.55%
CCc1nc2n(n1)CC(NCC(=O)Nc1ccc(Cl)cn1)CC2 (stereo not drawn),Percent Effect,"30 µM, 30.03 µM",11.34%
NCc1ccc(Oc2cccc(Cl)c2Cl)cc1,Percent Effect,"30.3 µM, […]",17.28%
CC(C)C[C@H](N)COc1cccc(F)c1Oc1ccccc1,Percent Effect,"30.3 µM, […]",56.67%
CC(C)C[C@H](N)COc1cccc(F)c1Oc1ccc(Cl)cc1,Percent Effect,"30.3 µM, […]",96.61%
COc1ccccc1C(N)CC(C)C (stereo not drawn),Percent Effect,"30.3 µM, […]",3.977%
CCOc1ccccc1C(N)CC(C)C (stereo not drawn),Percent Effect,"30.3 µM, […]",19.23%
CCCOc1ccccc1C(N)CC(C)C (stereo not drawn),Percent Effect,"30.3 µM, […]",24.69%
CC(C)COc1ccccc1C(N)CC(C)C (stereo not drawn),Percent Effect,"30.3 µM, […]",23.51%
CNCc1cc(F)ccc1Oc1ccc(Cl)cc1,Percent Effect,"30.3 µM, […]",-3.595%
CC(CNS(N)(=O)=O)Oc1cccc(Cl)c1 (stereo not drawn),Percent Effect,"30.3 µM, […]",5.132%
CC(CNS(C)(=O)=O)Oc1cccc(Cl)c1 (stereo not drawn),Percent Effect,"30.3 µM, […]",6.182%
CC(C)C[C@H](N)COc1cccc(F)c1Oc1cccc(Cl)c1,Percent Effect,"30.3 µM, […]",98.08%
Cc1ccc(Oc2c(F)cccc2OC[C@@H](N)CC(C)C)cc1,Percent Effect,"30.3 µM, […]",95.01%
CCn1c(NCc2ccco2)nc2c(C)nn(C)c2c1=O,Percent Effect,"30 µM, 30.03 µM",16.24%
Cc1cc(CN2CCN(C(C)C)C(CCO)C2)[nH]n1 (stereo not drawn),Percent Effect,"30.3 µM, […]",0.4197%
c1ccc(Cc2nnc([C@H]3CCN(C4CCCCC4)C3)o2)cc1,Percent Effect,"30.3 µM, […]",11.62%
COc1ccccc1-n1nc(CC(C)C)nc1CSc1nnc(N)s1,Percent Effect,"30.3 µM, […]",13.73%
CN(C)C(=O)COC[C@]12COC[C@H]1CN(C1CCCC1)C2.O=C(O)C(F)(F)F,Percent Effect,"30.3 µM, […]",40.35%
CC(C)(C)NC(=O)CN1CCNCC1.Cl.Cl,Percent Effect,"30.3 µM, […]",11.16%
O=C(O)C(F)(F)F.O=C1CC2(CCN(CC3CC3)C2)CN1c1ccc2c(c1)OCO2 (stereo not drawn),Percent Effect,"30 µM, 30.03 µM",25.29%
Cc1c(C(C)N)cnn1-c1cccc2ccccc12 (stereo not drawn),Percent Effect,"30.3 µM, […]",22.69%
Cc1ccc(-c2noc(CCC(=O)NC(C)Cn3cccn3)n2)cc1 (stereo not drawn),Percent Effect,"30.3 µM, […]",22.16%
Cn1cc(NS(=O)(=O)c2ccc(C(F)(F)F)cc2)ccc1=O,Percent Effect,30 µM,-2.5%
